High-throughput results: PubChem BioAssay, several laboratories
An excerpt weighted towards active compounds, which were near 3.9% of everything screened.
HSP90 refold inh – inhibitors of HSP90 luciferase refolding in rabbit reticulocyte lysate; 0.91% of 290,000 active; luciferase refolding luminescence, 3 h; inhibition, % at 5.6 µM; AID 1789;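 active = inhibition above the screen-wide mean plus 3 SD, computed separately per campaign, cut at about 16% in these data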;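 note: 0% = DMSO wells and 100% = 60 µM geldanamycin wells; inhibitors lower the luminescence because luciferase stays unfolded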
TWEAK Fn14 block – blocks TWEAK-Fn14 interaction in a reporter cell assay | TWEAK-stimulated Fn14 reporter cells, luciferase luminescence, 8 h | inhibition, % at 10 µM | AID 1159606 | 2% of 360,000 active; in the data active = inhibition above about 50%
TROY signal inh – blocks TROY-dependent signaling in reporter cells | Q293 LMP1-TROYcd NF-kB luciferase reporter, 4 h | inhibition, % at 10 µM | 0.98% of 360,000 active | AID 1347056;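 active = compounds whose plate-normalised and pattern-corrected inhibition of the luciferase reporter signal at the single screening dose is 50% or more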
HIF-2a block – inhibitors of HIF-2a; 786-0 RCC cells HIF-2a reporter, luciferase luminescence, overnight; inhibition, % at 18.8 µM; 0.72% of 360,000 active;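 active = inhibition of the luminescence signal of 40% or more relative to plate controls, in a single-dose primary screen at 18.75 µM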
C8 TRAIL sens – sensitizes caspase-8 expressing cells to TRAIL; NB7+C8 cells + TRAIL, ATPlite viability luminescence; inhibition (viability loss, TRAIL sensitization), % at 10 µM; 1% of 360,000 active; AID 624354;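 active = compounds causing at least 50% loss of cell viability in the single-dose screen, relative to plate controls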
aSyn UTR inh – 5' untranslated region of α-synuclein, MLPCN primary screen | alpha-synuclein 5'UTR reporter, inhibitor activity | inhibition, % (tested at 7.5 µM) | 0.82% of 300,000 active; in the data active = inhibition above about 60%;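 note: H4 neuroglioblastoma cells stably carrying SNCA 5'UTR luciferase fusion; 0% = DMSO wells and 100% = positive control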
* marks the source's active call; other numbers are inactive results; · = not tested or not shown; ! = repeats disagree.

SMILES | HSP90 refold inh | TWEAK Fn14 block | TROY signal inh | HIF-2a block | C8 TRAIL sens | aSyn UTR inh
CCN1CCN(Cc2ccc(NC(=O)c3ccc(C)c(NC(=O)c4csc(-c5ccncc5)n4)c3)cc2C(F)(F)F)CC1 | · | -58.9 | 14.8 | 21.7 | 4.9 | 8.2
C=CCSc1nnc(NC(=O)c2cn(CC)c3nc(C)ccc3c2=O)s1 | -1.8 | 89.6* | 5.2 | -1.6 | -4.3 | -12.8
O=C(N/N=C(\c1ccccc1)c1ccccn1)c1cccc([N+](=O)[O-])c1 | 3.1 | -28.5 | -9.6 | 13.3 | 36.9 | 99.0*
Cc1sc(NC(=O)Cc2ccc3c(c2)OCO3)nc1-c1ccc2c(c1)CCN2C(=O)c1ccccc1F | -2.7 | 50.9* | -8.3 | -26.3 | 24.1 | -11.7
COc1ccc(CN(C)C(=O)c2ccc(OCC(=O)Nc3cccc(C(F)(F)F)c3)c(OC)c2)cc1 | · | 52.0* | 30.4 | -10.2 | 31.4 | ·
COCc1cccc(-c2csc(C(C)(O)c3cccc(OC)c3)n2)c1 (configuration not stated) | · | -18.1 | 27.6 | 5.5 | -15.4 | ·
Cc1nc2ncccn2c1-c1csc(Nc2ccc(N(C)C)cc2)n1 | 0.9 | 36.0 | 6.8 | -74.6 | -25.9 | 70.2*
Cc1sc(NC(=O)c2ccco2)nc1-c1ccc2c(c1)CC(C)N2C(=O)C1CC1 (configuration not stated) | 2.1 | 45.9 | 25.4 | -187.3 | 34.1 | -106.3
CCCOc1ccc(C(=O)NNC(=S)NC(=O)CC)cc1 | -0.1 | -50.6 | -40.1 | 17.3 | -17.4 | 85.4*
O=[N+]([O-])c1cccc(C=NNc2ccc3ccccc3n2)c1O | · | 97.3* | 75.4* | -70.0 | 57.0* | ·
C[C@H](O)CNC(=O)c1[nH]cnc1C(=O)Nc1ccc(CNC(=O)OC(C)(C)C)cc1 | · | -6.8 | 5.6 | -4.8 | 8.5 | ·
Cc1ccc(Cn2cc(CN3CC(N4CCN(C5CCN(C)CC5)CC4)CS3(=O)=O)nn2)cc1 (configuration not stated) | · | 4.4 | 4.6 | -1.4 | -3.7 | ·
Cc1cc(C)c2c(n1)SCC(=O)N2CC(=O)Nc1cccc(Cl)c1 | 31.3* | 5.1 | 10.0 | 5.1 | 11.4 | 7.5
Brc1ccc(NCc2cccc3ccccc23)nc1 | 3.4 | -10.2 | -27.7 | -125.7 | 2.7 | -5.5
COc1cccc(-c2cc(CNC(=O)[C@H]3O[C@@H](n4ccc(=O)[nH]c4=O)[C@H](O)[C@@H]3O)no2)c1 | · | -16.0 | 7.2 | 10.4 | 8.7 | ·
CC(=O)Oc1ccc(Cn2c(C)c(C(=O)NCc3ccc4c(c3)OCCO4)sc2=O)cc1 | · | 6.1 | 67.3* | 5.9 | 5.8 | ·
CCN=c1scc(-c2ccccc2)n1/N=C/c1ccccn1 | 11.6 | 91.7* | 77.4* | -25.2 | 89.3* | 26.2
FC(F)(F)c1cc(Cl)c2nc(-c3ccccc3)cn2c1 | 5.4 | -0.4 | -21.3 | -177.0 | 51.2* | -79.6
CCOc1ccc2[nH]c(C(=O)N/N=C/c3ccc(OC)cc3)cc2c1 | 5.0 | 0.1 | 14.6 | -15.5 | 24.7 | 75.9*
COc1ccccc1C(=O)Nc1ccc2ccccc2c1 | · | -17.9 | -77.5 | -274.0 | 2.4 | -87.8
CC1CC(=O)C2=C(C1)Nc1ccccc1SC2c1ccc(F)cc1 (configuration not stated) | 1.3 | 8.2 | 66.6* | 29.2 | 3.5 | -11.7
CC(=O)Oc1cc(O)c2c(=O)c(OC(C)=O)c(-c3ccc(OC(C)=O)c(OC(C)=O)c3)oc2c1 | · | 67.9* | 27.9 | -119.1 | 13.4 | -116.2
CC(C)(C)OC(=O)NCCCCCc1cn([C@@H](CO)C(=O)NCCCCCCCCCCC(=O)N2CCN(C(=O)OC(C)(C)C)CC2)nn1 | · | 103.3* | 73.3* | -64.5 | 59.8* | ·
Cc1ccc(N/C=C/C(=O)c2ccco2)c(O)c1 | 2.9 | 95.0* | -35.2 | -399.9 | 38.7 | -158.4
CC1(C(=O)Nc2ccc3ccccc3c2)CCC(=O)N1C1CC1 (configuration not stated) | · | 1.6 | 5.8 | 9.1 | -14.8 | ·
SMILES | HSP90 refold inh | TWEAK Fn14 block | TROY signal inh | HIF-2a block | C8 TRAIL sens | aSyn UTR inh
Cc1sc(NC(=O)c2cccs2)nc1-c1ccccc1 | -0.2 | 40.9 | -5.8 | -340.9 | 8.9 | -199.2
C[C@@H]1Cc2[nH][nH]c(=O)c2[C@H](C)O1 | · | 5.8 | -3.6 | 13.4 | 10.4 | ·
CCC(CC)C(C(=O)NCc1ccccc1)N1CCN(c2cccc(C)c2C)CC1 (configuration not stated) | · | · | · | 14.8 | 0.6 | ·
COc1ccc(Cc2nc3ccc(C(=O)N(C)Cc4nccn4C)cc3o2)cc1 | · | 10.3 | -9.3 | 4.0 | 1.5 | ·
Cc1ccc2nc(-c3ccc(S(=O)(=O)N4CCCCC4)cc3)cn2c1 | 3.5 | 30.0 | 51.9* | -133.7 | 18.5 | -81.0
c1ccc(-c2cc3c(N4CCN(c5ccccc5)CC4)ncnc3s2)cc1 | 5.0 | 42.5 | 27.0 | -52.9 | -10.7 | -23.2
CCN(CC(=O)Nc1c(F)cccc1F)C(=O)CCNC(=O)c1ccco1 | · | -0.5 | -26.7 | -2.6 | -1.9 | ·
CCCNC(=O)c1ccc2c(=O)c(O)c(-c3cccc(Br)c3)[nH]c2c1 | · | 4.8 | 3.9 | 20.9 | 12.4 | 83.7*
COc1cccc(-c2[nH]nc3c2C(c2ccsc2)C(C#N)=C(N)O3)c1 (configuration not stated) | 16.3* | -8.1 | -50.7 | -63.8 | -20.6 | -8.4
O=C(Nc1ccc2c(c1)OCCO2)C1CCC1 | -2.5 | -5.5 | -14.6 | -30.6 | -4.6 | -23.5
Cc1ccc(C)c(SCC(=O)Nc2cc(S(=O)(=O)N3CCOCC3)ccc2C)c1 | · | 9.8 | 8.2 | 24.1 | 6.9 | ·
Cc1ccc(S(=O)(=O)c2ccc([N+](=O)[O-])o2)cc1 | · | 102.2* | 58.6* | 89.1* | 92.4* | ·
O=C(Nc1ccc2oc(-c3ccccc3F)nc2c1)c1ccc2c(c1)OCCO2 | -0.5 | 71.8* | 60.5* | -272.6 | 28.2 | -52.7
COc1cc(OC)cc(C(=O)NC(C(=O)Nc2ccc3c(c2)OCCO3)C(C)C)c1 (configuration not stated) | · | 55.7* | 51.8* | -25.7 | -14.2 | ·
Cc1ccc(Cl)cc1N1CCN(C(=O)c2noc(C)c2[N+](=O)[O-])CC1 | 5.2 | -0.9 | 6.5 | 10.0 | 94.6* | 13.0
CCCCCCCCCCCC1=C(O)C(=O)C=C(O)C1=O | · | 4.5 | 9.6 | 11.0 | 5.0 | 16.5
CN(CCCC(=O)N1CCCC(C(N)=O)C1)S(=O)(=O)c1ccc(F)cc1 (configuration not stated) | 1.6 | 68.2* | -6.8 | 8.9 | -1.6 | -13.7
COC(=O)C1=CN(c2cccc(OCc3ccccc3)c2)C(N)=C(C#N)C1c1ccc(-c2ccccc2)cc1 (configuration not stated) | · | · | · | -8.6 | 5.8 | ·
Cc1nc2ccccc2cc1C(=O)N/N=C/c1cccc([N+](=O)[O-])c1 | -0.8 | 6.6 | 6.6 | 22.0 | 0.4 | 2.4
COc1ccc(-c2oc3cc(O)c(OC)c(O)c3c(=O)c2OC)cc1 | · | 0.2 | -36.0 | -87.6 | 27.1 | -45.5
CCN(CC)S(=O)(=O)c1cccc(C(=O)/C=C2/N(C)c3ccccc3C2(C)C)c1 | 2.4 | 61.0* | 33.4 | -15.1 | 6.2 | 4.8
O=C(NCc1cccnc1)c1cc(C(=O)NCc2cccnc2)cc([N+](=O)[O-])c1 | · | -4.0 | -8.3 | 3.6 | -8.5 | ·
CCOC(=O)c1c(NC(=O)CSc2nnc(-c3c[nH]c4ccccc34)n2CCOC)sc2c1CCCCC2 | 5.6 | 53.0* | 3.5 | -10.7 | -9.3 | -5.0
